Experimental data as given in PubChem BioAssay AID1159580 (chemical genetic matrix, 2015).
Screen size: about 5,500 compounds; about 2,000 (36%) were called active. Another 18% or so got no clear call; they are omitted. Cut-off read from the data, not from the text of the source: active = normalized growth mostly below about 0.91 (no sharp cut-off); inconclusive = no clear call, values can overlap the other calls; inactive = mostly above about 0.92. This is one part of the list.

Assay: chemical genetic growth profiling, strain panel (AID 1159580);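 note: tested at 20 µM; growth read once vehicle control cultures reached saturation at 30 °C; 1 = growth at the plate median or of vehicle wells; lower values mean less growth of the strain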
Conditions: growth OD
[1] = S. cerevisiae deletion strains, locus YAL013W, strain DEP1, active compounds read low
[2] = S. cerevisiae deletion strains, locus YBR229C, strain ROT2, active compounds read low
[3] = S. cerevisiae deletion strains, locus YDL101C, strain DUN1, active compounds read low
[4] = S. cerevisiae deletion strains, locus YDL134C, strain PPH21, active compounds read low
[5] = S. cerevisiae deletion strains, locus YDR150W, strain NUM1, active compounds read low
[6] = S. cerevisiae deletion strains, locus YEL061C, strain CIN8, active compounds read low
[7] = S. cerevisiae deletion strains, locus YGR078C, strain PAC10, active compounds read low
[8] = S. cerevisiae deletion strains, locus YHR030C, strain SLT2, active compounds read low
[9] = S. cerevisiae deletion strains, locus YHR087W, strain rtc3, active compounds read low
[10] = S. cerevisiae deletion strains, locus YJL187C, strain SWE1, active compounds read low
[11] = S. cerevisiae deletion strains, locus YJR043C, strain POL32, active compounds read low
[12] = S. cerevisiae deletion strains, locus YJR075W, strain HOC1, active compounds read low
[13] = S. cerevisiae deletion strains, locus YLR039C, strain RIC1, active compounds read low
[14] = S. cerevisiae deletion strains, locus YLR058C, strain SHM2 (second series), active compounds read low
[15] = S. cerevisiae deletion strains, locus YLR085C, strain ARP6, active compounds read low
[16] = S. cerevisiae deletion strains, locus YLR262C, strain YPT6, active compounds read low
[17] = S. cerevisiae deletion strains, locus YML094W, strain GIM5, active compounds read low
[18] = S. cerevisiae deletion strains, locus YMR219W, strain ESC1, active compounds read low
[19] = S. cerevisiae deletion strains, locus YMR263W, strain SAP30, active compounds read low
[20] = S. cerevisiae deletion strains, locus YNL153C, strain GIM3, active compounds read low
[21] = S. cerevisiae deletion strains, locus YNL298W, strain CLA4 (second series), active compounds read low
[22] = S. cerevisiae deletion strains, locus YNL322C, strain KRE1, active compounds read low
[23] = S. cerevisiae deletion strains, locus YNR030W, strain Alg12, active compounds read low
[24] = S. cerevisiae deletion strains, locus YOL006C, strain TOP1, active compounds read low
[25] = S. cerevisiae deletion strains, locus YPL055C, strain LGE1, active compounds read low
[26] = S. cerevisiae deletion strains, locus YPL241C, strain CIN2, active compounds read low
[27] = S. cerevisiae deletion strains, locus YPR135W, strain CTF4, active compounds read low

Measured: normalized growth

O=[N+]([O-])c1ccc(C2N(Cc3ccccc3)CCC3CCCCN32)cc1 (stereo unspecified)
inactive: [1] 1 | [2] 0.998 | [3] 1 | [4] 1.01 | [5] 0.997 | [6] 0.983 | [7] 1.01 | [8] 0.954 | [9] 0.985 | [10] 0.999 | [11] 1.01 | [12] 0.966 | S. cerevisiae deletion strains, locus YKL190W, strain CNB1, active compounds read low 1.01 | [13] 1 | [14] 1.01 | [15] 1.02 | [16] 0.908 | [17] 0.983 | [18] 0.988 | [19] 0.998 | [20] 1.01 | [21] 1.01 | [22] 1.01 | [23] 1.02 | [24] 0.972 | [25] 0.985 | [26] 0.995 | [27] 1.03

COP(=S)(OC)Oc1cc(Cl)c(Cl)cc1Cl
active: [8] 0.127 | S. cerevisiae deletion strains, locus YHR079C, strain IRE1, active compounds read low 0.163 | S. cerevisiae deletion strains, locus YJL095W, strain BCK1, active compounds read low 0.163 | S. cerevisiae deletion strains, locus YJR066W, strain TOR1, active compounds read low 0.08 | S. cerevisiae deletion strains, locus YLR113W, strain HOG1, active compounds read low 0.163 | S. cerevisiae deletion strains, locus YNL183C, strain NPR1, active compounds read low 0.0646 | S. cerevisiae deletion strains, locus YOR231W, strain MKK1, active compounds read low 0.152 | S. cerevisiae deletion strains, locus YPL256C, strain CLN2, active compounds read low 0.151

COc1cc(Cl)c(Cl)cc1Cl
inactive: [1] 0.991 | [2] 1 | [3] 0.997 | [4] 0.997 | [5] 1.01 | [6] 0.992 | [7] 1 | S. cerevisiae deletion strains, locus YGR229C, strain SMI1, active compounds read low 0.997 | [8] 0.94 | [9] 1.01 | [10] 0.999 | [11] 0.974 | [12] 1.03 | [13] 0.986 | [14] 0.994 | [15] 1.06 | [16] 0.96 | [17] 1.03 | [18] 1.01 | [19] 1.01 | S. cerevisiae deletion strains, locus YMR307W, strain GAS1, active compounds read low 1.06 | [20] 0.983 | [21] 0.948 | [22] 1.01 | [23] 0.98 | [24] 0.949 | [25] 1.1 | [26] 1.02 | [27] 0.91 | S. cerevisiae strains, strain wild type, active compounds read low 0.981
